PubChem BioAssay (NCI)
The panel holds about 83,000 compounds, 20% with a hit somewhere; the sample as a whole holds those more often.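 Assay: single dose, 48 h. Readout: percent growth (0 = no net growth; negative = cell death). Active: <10.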 A number with no mark means an inactive call. Calls of active or inactive are those of the source.

Each molecule was assayed on HL-60(TB) leukemia (assay: NCI-60 one-dose screen, 48 h (100 = growth as untreated, 0 = no growth, -100 = all killed)). Settings: 10 µM unless noted.
For `O=C(Nc1ccc(Oc2cccc(Cl)c2)c(Cl)c1)c1cccnc1`, the growth was 6.06% (active). For `Nc1cccc(C(=O)Nc2ccc3c(O)c(N=Nc4ccc(N=Nc5ccc(S(=O)(=O)O)cc5)cc4)c(S(=O)(=O)O)cc3c2)c1`, the growth was 88.7%. For `C#CC(C)(O)[C@@H]1C[C@H](CC(=O)O)C1(C)C` (stereo partly drawn), the growth was 113%.
